# Test results published in PubChem BioAssay (NCI).
# Where “and” joins values, the source holds several entries; their conditions need not be identical. Equal values may be shown once. Compounds without any hit were thinned out: in the full panel of roughly 83,000, 20% have a hit.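 Cells were grown in 96-well plates and exposed to the test compound at a single concentration for 48 hours; results are reported as percent growth, with values below 10 considered active.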 Calls of active or inactive are those of the source.
# Tested on: NCI/ADR-RES ovarian
# Assay: NCI-60 one-dose screen, 48 h (100 = growth as untreated, 0 = no growth, -100 = all killed)
# Details: 10 µM
# Method: Growth inhibition of the NCI/ADR-RES human […] tumor cell line is measured as a screen for anti-cancer activity. Cells are grown in 96 well plates and exposed to the test compound for 48 hours. Compounds are tested at a single concentration, which is 10^-5 M for most compounds. The reported endpoint is percent growth (GI% or GIPRCNT), where numbers from 0 - 100% represent growth inhibition, and numbers from -100% - 0 represent cell death. For example, a value of 40 represents 60% growth inhibition. A value of 0 means no net growth occurred over the course of the experiment. A value of -40 indicates 40% of cells at the beginning of the experiment died by the end of the experiment. A value of -100 means all cells are dead at the end of the experiment.
# NCI-60 Human Tumor Cell Lines Screen was performed using the standard one-dose NCI protocol, which is described in more detail at https://dtp.cancer.gov/discovery_development/nci-60/default.htm.
# Compounds with GIPRCNT values below 10 were considered active. Activity score was based on GIPRCNT using the following formula: […]
# Score is 0 for GIPRCNT values of 100 or above, 50 for GIPRCNT values of 0, and 100 for GIPRCNT values of -100.
row,SMILES,growth
1,O=c1ccn2c(n1)OC1CC2OC1COC(c1ccccc1)(c1ccccc1)c1ccccc1 (stereo not given),112% (inactive)

# Same assay, conditions: 10 µM unless noted
row,SMILES,growth
1,COc1ccccc1OCC(O)CO (stereo not given),100% (inactive) and 107% (inactive)
2,Cc1ccc(S(=O)(=O)n2ccnc2)cc1,101% (inactive)
3,OCc1ccccc1F,75.7% (inactive)
4,CC(=O)Oc1cc(C(C)C)c(OCCN(C)C)cc1C,99.5% (inactive) and 111% (inactive)
5,N=C(N=C(N)N)N1CCOCC1,105% (inactive) and 98.8% (inactive)
6,CCCC(=O)Oc1ccc(CC)cc1,105% (inactive)
7,Cc1cccc(Cl)c1N,101% (inactive)
8,S=c1ccc2ccccc2[nH]1,107% (inactive) and 110% (inactive)
9,Cc1ccc(NC(=S)N/C=C(\c2ccccc2)S(=O)Cc2ccccc2)c(C)c1 (stereo not given),105% (inactive)
10,COC(=O)c1nc(=S)[nH]c(C(=O)OC)c1C(=O)c1ccc(OC)cc1,99.8% (inactive)
11,Cc1ccc(N)cc1S(=O)(=O)O,106% (inactive) and 113% (inactive)
12,CC(=O)Oc1cc(C)c(OC(C)=O)c(C)c1C,95.2% (inactive)
13,CC1NC(C)c2ccc3ccccc3c2O1 (stereo not given),105% (inactive)
14,Oc1cccnc1CN1CCOCC1,106% (inactive) and 94.6% (inactive)
15,O=S(=O)(O)c1ccc2cc(O)ccc2c1,105% (inactive)
16,CC(=O)Nc1ccc2oc(=O)ccc2c1,116% (inactive)
17,CC(C)(C)C1=CC(=O)C(C(C)(C)C)=CC1=O,108% (inactive)
18,Cc1c(Cl)c(C)c(Cc2c(C)c(Cl)c(C)c(Cl)c2O)c(O)c1Cl,-3.46% (active)
19,O=C1C2=C(Nc3cc(Cl)ccc3N2)OC1c1c[nH]c2ccc(COc3ccccc3)cc12 (stereo not given),51.4% (inactive)

row,SMILES,growth
1,O=C1C=CC(n2cc(F)c(=O)[nH]c2=O)O1 (stereo not given),85.1% (inactive)
2,CCOC(=O)CN1CCC(C(=O)OCC)CC1,110% (inactive)
3,N#CC1c2ccccc2C=CN1C(=O)c1ccccc1 (stereo not given),108% (inactive) and 107% (inactive)
4,C(#CCN1CCOCC1)CCCN1CCOCC1,105% (inactive) and 104% (inactive)
5,CCOc1ccc(/C=C\C(=O)O)cc1,110% (inactive)
6,Cc1cc2ccccc2c2cc3ccccc3cc12,98.8% (inactive)
7,OC1CCCN(Cc2ccccc2)C1 (stereo not given),101% (inactive)
8,O=C1C=CC[C@H](/C=C/c2ccccc2)O1,34% (inactive) and 28.9% (inactive)
9,CC(=O)Nc1ccc(OC(C)=O)cc1,-11.9% (active) and 106% (inactive)
10,Cn1c(-c2ccccc2)cc(=O)cc1-c1ccccc1,82.2% (inactive)
11,CC(CN(C)C)CN1c2ccccc2Sc2ccccc21 (stereo not given),79.2% (inactive) and 85.1% (inactive) and 81.4% (inactive)
12,CCOP(C)(=O)/C(Cc1ccc(OC)c(OC)c1)=N\O (stereo not given),95.7% (inactive)
13,COC(=O)c1ccccc1Cl,109% (inactive)
14,CC(NC(=O)CCl)c1ccccc1 (stereo not given),104% (inactive)
15,O=C1CCC(=O)N1CC1CC2CCC1C2 (stereo not given),110% (inactive) and 104% (inactive)
16,O=c1[nH]c(=S)[nH]n1C(=S)n1[nH]c(=S)[nH]c1=O,95.2% (inactive)
17,CCN(CC)C(=S)SCCO,102% (inactive)
18,CC1(C)CC(=O)NC1=O,103% (inactive)
19,COC(=O)C(Cc1cn(C(C)=O)c2ccccc12)P(=O)(OC)OC (stereo not given),95.3% (inactive)

# Same assay, conditions: 100 µM
row,SMILES,growth
1,O=c1ccn2c(n1)OC1CC2OC1COC(c1ccccc1)(c1ccccc1)c1ccccc1 (stereo not given),103% (inactive)
